Holding throughout (test): NCI-60 one-dose screen, 48 h (100 = growth as untreated, 0 = no growth, -100 = all killed)
The test system of one experiment is EKVX NSCLC. Particulars: 10 µM unless noted.
The test system of the next experiment is SN12C renal. Particulars: 10 µM unless noted.
In the next experiment the test system is UO-31 renal. Particulars: 10 µM unless noted.
The next experiment concerns TK-10 renal. Particulars: 10 µM unless noted.
For a further experiment, the system named is ACHN renal. Particulars: 10 µM unless noted.
In the next experiment the test system is A498 renal. Particulars: 10 µM unless noted.
In a further experiment the test system is CCRF-CEM leukemia. Particulars: 10 µM unless noted.
Another experiment has as its system SR leukemia. Particulars: 10 µM unless noted.
Another experiment relates to RPMI-8226 leukemia. Particulars: 10 µM unless noted.
Another experiment has as its system OVCAR-8 ovarian. Particulars: 10 µM unless noted.
The test system of the next experiment is OVCAR-5 ovarian. Particulars: 10 µM unless noted.
A further experiment relates to OVCAR-4 ovarian. Particulars: 10 µM unless noted.
The test system of another experiment is SK-OV-3 ovarian. Particulars: 10 µM unless noted.
A further experiment relates to IGROV1 ovarian. Particulars: 10 µM unless noted.
Another experiment concerns OVCAR-3 ovarian. Particulars: 10 µM unless noted.
Another experiment has as its system HS 578T breast. Particulars: 10 µM.
A further experiment relates to NCI/ADR-RES ovarian. Particulars: 10 µM unless noted.
The test system of the next experiment is MOLT-4 leukemia. Particulars: 10 µM unless noted.

Compounds without any hit were thinned out: in the full panel of roughly 83,000, 20% have a hit.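 96-well plates, one dose, 48 hours. Percent growth reported; active if below 10.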 A number with no mark means an inactive call. Activity calls are given as the source filed them.

In the case of `CCCc1n(Cc2ccc3ccccc3n2)cc[n+]1Cc1ccc2ccccc2c1`, the growth in the experiment with EKVX NSCLC was 41.6%; with SN12C renal, -0.216% (active); in the experiment with UO-31 renal, 73.8%; in the experiment on TK-10 renal, -4.74% (active); with ACHN renal, 81.7%; in the experiment with A498 renal it was -3.21% (active). Also, the growth in the experiment on CCRF-CEM leukemia was 9.37% (active); in the experiment on SR leukemia it was -0.784% (active); with RPMI-8226 leukemia, -7.06% (active); in the experiment with OVCAR-8 ovarian, 10.8%; with OVCAR-5 ovarian, 5.17% (active); in the experiment with OVCAR-4 ovarian, 5.87% (active). In addition, the growth in the experiment on SK-OV-3 ovarian was 0.843% (active); with IGROV1 ovarian, 3.66% (active); in the experiment on OVCAR-3 ovarian it was -4% (active); in the experiment with HS 578T breast, 24.4%; in the experiment on NCI/ADR-RES ovarian it was 95.7%.
Turning to `O=c1[nH]c2cc(Cl)c(Cl)cc2o1`, the growth in the experiment with EKVX NSCLC is 68.3%; in the experiment with SN12C renal, 95.5%; with UO-31 renal it was 99.6%; in the experiment with TK-10 renal, 113%; in the experiment with ACHN renal, 104%; in the experiment on A498 renal it was 92.7%. The growth in the experiment on CCRF-CEM leukemia was 118%; in the experiment with MOLT-4 leukemia, 106%; in the experiment on SR leukemia, 126%; in the experiment with RPMI-8226 leukemia, 111%; with OVCAR-8 ovarian it was 104%; in the experiment with OVCAR-5 ovarian, 113%. The growth with OVCAR-4 ovarian is 106%; in the experiment on SK-OV-3 ovarian it was 107%; in the experiment with IGROV1 ovarian, 138%; in the experiment with OVCAR-3 ovarian, 102%; with HS 578T breast, 100%; in the experiment on NCI/ADR-RES ovarian it was 116%.
As to `CCOc1c(C#N)c2c(N)ncnc2n1C1OC(CO)C(O)C1O` (centres undefined), the growth is 58.4% in the experiment with EKVX NSCLC; 39.2% in the experiment on SN12C renal; 6.4% (active) with UO-31 renal; 88.4% in the experiment with TK-10 renal; 33.9% in the experiment on ACHN renal; -13% (active) with A498 renal. Also, the growth in the experiment on CCRF-CEM leukemia was -8.09% (active); in the experiment on OVCAR-8 ovarian, 89.6%; in the experiment with OVCAR-5 ovarian, 83.6%; in the experiment with OVCAR-4 ovarian, 56.1%; in the experiment on SK-OV-3 ovarian, 52.9%; in the experiment on IGROV1 ovarian, -57.7% (active). Moreover, the growth in the experiment with OVCAR-3 ovarian was -41.4% (active); with HS 578T breast, 50.9%; in the experiment on NCI/ADR-RES ovarian it was 62.4%.
Regarding `CCCc1n(Cc2ccc3ccccc3c2)c2ccccc2[n+]1Cc1ccc2ccccc2c1`, the growth in the experiment with EKVX NSCLC is -4.84% (active); with SN12C renal, -48.4% (active); in the experiment with UO-31 renal, -15.4% (active); in the experiment with TK-10 renal, -79.7% (active); in the experiment on ACHN renal, 3.74% (active); with A498 renal, -17.2% (active). Also, the growth in the experiment with CCRF-CEM leukemia is -32.3% (active); in the experiment on MOLT-4 leukemia, -58.9% (active); with SR leukemia it was -46.7% (active); in the experiment on RPMI-8226 leukemia, -60.9% (active); in the experiment with OVCAR-8 ovarian it was -71.3% (active); in the experiment on OVCAR-4 ovarian it was -16% (active). Besides, the growth in the experiment on SK-OV-3 ovarian is -21.5% (active); in the experiment on IGROV1 ovarian, -64.8% (active); with OVCAR-3 ovarian it was -76.8% (active); with HS 578T breast, -8.47% (active); in the experiment on NCI/ADR-RES ovarian, 79.4%.
Consider `COc1ccc([C@@H]2[C@@H](Cl)C(=O)N2c2cc(OC)c(OC)c(OC)c2)cc1C`, for which the growth in the experiment on EKVX NSCLC is 44.2%; in the experiment with SN12C renal, 31.2%; in the experiment on UO-31 renal, 38.8%; in the experiment with TK-10 renal it was 71.3%; with ACHN renal it was 31.6%; in the experiment with A498 renal it was -7.32% (active). Moreover, the growth in the experiment with CCRF-CEM leukemia was 9.56% (active); in the experiment on MOLT-4 leukemia, 8.89% (active); with SR leukemia it was 9.63% (active); in the experiment on RPMI-8226 leukemia, 8.48% (active); with OVCAR-8 ovarian, 14.8%; in the experiment on OVCAR-5 ovarian, 59.7%. In addition, the growth with OVCAR-4 ovarian was 39.1%; with SK-OV-3 ovarian, 30.4%; in the experiment on IGROV1 ovarian, 31.6%; in the experiment with OVCAR-3 ovarian it was -5.67% (active); in the experiment on HS 578T breast, 47.9%; in the experiment on NCI/ADR-RES ovarian, 16%.
Regarding `C=C(C)c1ccc(/C=N/NC(N)=S)cc1`, the growth is 7.97% (active) in the experiment on EKVX NSCLC; 93.3% with SN12C renal; 78.6% in the experiment with UO-31 renal; 103% in the experiment with TK-10 renal; 93.2% with ACHN renal; 98.4% in the experiment on A498 renal. Moreover, the growth was 64% with CCRF-CEM leukemia; 75.3% in the experiment with MOLT-4 leukemia; 66.9% in the experiment on SR leukemia; 72% in the experiment with RPMI-8226 leukemia; 81.5% in the experiment on OVCAR-8 ovarian; 120% with OVCAR-5 ovarian. In addition, the growth with OVCAR-4 ovarian is 83.7%; with SK-OV-3 ovarian, 125%; in the experiment with IGROV1 ovarian it was 82.8%; in the experiment on OVCAR-3 ovarian, 101%; with HS 578T breast, 65.6%; in the experiment with NCI/ADR-RES ovarian, 97.8%.
Regarding `CC(OC(=O)Nc1cccc(Cl)c1)C(=O)O` (centres undefined), the growth with EKVX NSCLC was 103%; with SN12C renal, 92.7%; in the experiment on UO-31 renal it was 90.7%; in the experiment on TK-10 renal, 102%; with ACHN renal, 97.4%; in the experiment on A498 renal, 23.2%. Further, the growth in the experiment on CCRF-CEM leukemia was 101%; with OVCAR-8 ovarian, 95.3%; in the experiment with OVCAR-5 ovarian it was 89.1%; in the experiment on OVCAR-4 ovarian it was 98.6%; with SK-OV-3 ovarian, 99.1%; with IGROV1 ovarian, 104%. For the same compound, the growth with OVCAR-3 ovarian is 96.3%; with HS 578T breast, 96.4%; in the experiment with NCI/ADR-RES ovarian, 96.8%.
`N#Cc1c(NN)n(C2OC(CO)C(O)C2O)c2ncnc(N)c12` (centres undefined): the growth was -0.0983% (active) in the experiment with EKVX NSCLC; 16.1% in the experiment on SN12C renal; -23.5% (active) in the experiment on UO-31 renal; 11.2% in the experiment with TK-10 renal; 7.45% (active) in the experiment with ACHN renal; -17.8% (active) in the experiment with A498 renal. The growth in the experiment on CCRF-CEM leukemia is -22.3% (active); in the experiment with OVCAR-8 ovarian, 0.0898% (active); with OVCAR-5 ovarian it was 17%; in the experiment with OVCAR-4 ovarian, 14%; in the experiment with SK-OV-3 ovarian, 2.07% (active); in the experiment on IGROV1 ovarian, -65.7% (active). Besides, the growth with OVCAR-3 ovarian is -42.3% (active); in the experiment with HS 578T breast it was 9.12% (active); in the experiment with NCI/ADR-RES ovarian it was 6.9% (active).
For `Cc1ccc(NC(=O)c2[nH]c(SCCN(C)C)nc2-c2ccc(F)cc2)cc1C#Cc1cnc2cccnn12`, the growth in the experiment with EKVX NSCLC is 38.2%; in the experiment on SN12C renal, 87.3%; in the experiment with UO-31 renal it was -77.2% (active); with TK-10 renal, 105%; in the experiment on ACHN renal, -88% (active); with A498 renal it was 102%. Moreover, the growth with CCRF-CEM leukemia is 1.64% (active); in the experiment on MOLT-4 leukemia it was 55.1%; with SR leukemia, -35.9% (active); in the experiment on RPMI-8226 leukemia, -6.17% (active); in the experiment with OVCAR-8 ovarian, -12.2% (active); in the experiment on OVCAR-4 ovarian, -59.2% (active). The growth with SK-OV-3 ovarian was 98.5%; with IGROV1 ovarian, 78.6%; with OVCAR-3 ovarian, 102%; with NCI/ADR-RES ovarian it was 11.1%.
